Our source for the z-score values is PubChem BioAssay AID1508600 (Functional Genomics Laboratory (NCATS/FGL), 2020).

Screen size: about 53,000 sequences; about 3,700 (7%) were called active. Many of the other results were omitted from the sample, so actives are more common in it than they were. Unmarked numbers belong to inactive results.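 The calls were made as follows: active = gene knockdowns whose robust z-score for IL-1 alpha signal is at least 2 or at most -2, so actives lie on both sides; inactive = the rest.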

The nature of this assay: Components of the Cytosolic LPS Sensing Pathway: Gene Identification via Genome-wide siRNA Screen.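 Also: robust z of the log signal after scaling to non-targeting control siRNA wells of the plate.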 The conditions noted are these: RAW264.7 macrophages, IL-1a HTRF, actives lie on both sides, screened at 100 nM (by protocol), cells primed 5 h with Pam3CSK4 first. In a few lines: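 Three distinct siRNAs per gene were tested singly at 100 nM in RAW264.7 macrophages. Following Pam3CSK4 priming and 24 hour LipidA transfection, IL-1a secretion was read by HTRF.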
Background: TR-FRET usually uses a lanthanide donor and a delayed reading to cut background.
As for GGAAAGUGUUCUCUACAUGTT against Olfr1093, the z-score was 0.878. As to GGAGCACAGGAAAAUAUAUTT against Mdm2, the z-score is 0.561.

With GGGAAAAUGGCUUAACCGUTT against Siglecg, the z-score was 0.703. The same measure for GGAUAUUAACUAUGGGUUUTT against Tlr2: 0.605; for GCCAUUCAAAAAUCAGCCGTT against Ddi2: -2.02 (active).

As for GGAGAAGUAAUGACAAAUUTT against Foxp4, the z-score is -1.47. To GGAGACAUUCCUGAAAGCUTT against Ankrd2 belongs -2.09 (active); to GCUCAGUACCGCACAACCATT against Dus3l, -0.827; to GGAAGAAGAAGACCAGGGATT against Parvb, -0.0188. As to GGGUCCAAAAGAAAAGUGUTT against Zc2hc1c, the z-score was 0.784.

As for GGACCACUUUUUCAGACUCTT against Ralgapa1, the z-score is 0.945.

On to GUUGGUAGAUUCAGUUUUCTT against Vmn1r89, for which the z-score is 1.88. Turning to GGUCCUCUCAGACAUGAAGTT against Pagr1a, the z-score is -0.237. Take GGUUUGGCAGAAGUGCAUGTT against Npff: the z-score was -0.801. For GCCUGAAUUUAGUGUUAAGTT against Hnmt, the z-score is 1.72. GGCAAGUUUGCUAUAACCUTT against Jmy: the z-score is -2.57 (active).

As for CCAAUAACAGGAUUGAGAATT against Tnfrsf8, the z-score is -0.528. The same measure for GGAUAAGACCAUCAGAUUATT against Wdr31: 1.18. On to CGAUUUGCCCAAUAAAGAATT against Scn9a, for which the z-score is 0.223.

With GGCCCUUCCAGAAGAUACATT against Speer3, the z-score was -1.1. In the case of GGAGUGAUUCAGUGAAAACTT against Iqcf3, the z-score was -0.289. To CCAUGUGCGACCUGAUAAUTT against Cmtm7 belongs 0.155. The same measure for CCACUUAUAACUCAUAGUUTT against Ugt2b34: 0.0725; for GGACCAAGGCUUGGAUCUUTT against Magea6: 0.527; for GGUUAAAUCGAUUUUGCAUTT against Acbd5: -0.185.

Turning to GGAAUUAUCUUCAUCCCUGTT against Abhd10, the z-score was -4.79 (active). To GGAUACGAUUGAACGGCUGTT against Rac3 belongs -0.566; to GUGACACCUUUAUGGAGAGTT against Olfr1271, 0.267.

Regarding GGAUGAGGAGGAAAAGCUGTT against Nop2, the z-score was -1.86.

With CCCUUGAAGAUGAAACCAGTT against Smarca5, the z-score was -0.277. In the case of GCAAGGAUCCACGCUUUUCTT against Ckmt2, the z-score was 1.34. For GGAGAAGGAUUAUACCAGUTT against Rfesd, the z-score is 2.2 (active).

Take GGGCAAUUAGUAAAGGCUATT against Eif2s3x: the z-score is 2.02 (active). To GGUUGUGCAACACAGCUCUTT against Olfr218 belongs -2.31 (active). The same measure for GCUGACCACUUCAAGGUUGTT against Lgals3: 0.468; for GGGCAAACCCAAGACCUUATT against Sgms2: -0.0749.

Take GGACAGUUUAAGGACAACATT against Morn2: the z-score was 0.18. As for GGAGACAAUGGACAAGAAGTT against Dnal4, the z-score is 0.272. With GGUAUCUGUGUGACUUCACTT against Pgpep1, the z-score is 3.63 (active). The same measure for “GGAAUUUGGUGCAGUGUCCTT against Utp15”: -1.39. In the case of GGAAGCUUUGGGAAACAGUTT against Bmp2, the z-score is -0.226.

With GCACUAAAUCCUUUGAUAUTT against Olfr307, the z-score was 1.08.

With GGAUACAGAGUAUUUCAAGTT against Rtkn, the z-score is -1.01.

Take GCUUUGGUGCACUUGCUUUTT against Akr1c13: the z-score was 2.2 (active). The same measure for GGGUAUGACAACAAACUUCTT against Gabrg2: -0.422; for GCCACUGGAGUAUAGCCAGTT against Pcnx3: 0.019. With GGUUAUUUCUCUCUCCCUATT against Creld1, the z-score was 0.524. As for GGCAAGAAACAGUCAUAAGTT against Eps8l3, the z-score is 0.404. The same measure for GGUACUUGUACUAAUCGCUTT against Lpcat2: 0.683. The same measure for GCCGUCAGACAAGGAGGAATT against Magi1: 2.43 (active).

For the sequence GCCUUGCCCUGACUAUGUUTT against Paqr3, the z-score is 0.0997. Consider GGGACAAUCAACACAAAAUTT against Ythdf3, for which the z-score is 0.172. GGAAUUCACAGAUACCGUGTT against Guca1a: the z-score was 0.93. With GGUUCAGAUCCACAGCCAGTT against Asic2, the z-score is -2.12 (active). The same measure for GCACAUUCAGAUGAGGACUTT against Rnf6: -1.05. On to GGCAUUACAUUUCAAUGAATT against Serpinb12, for which the z-score is -0.71. As for GGCUGAAAAAAGUGGAGAATT against Sh3bgr, the z-score is 2.12 (active). The same measure for GCGAAGGAAUUUAAGGACCTT against Tmod1: 0.836; for GCGGCAAGAUUAAUAAGUCTT against Mpzl1: 0.798; for CCAAAAGCAUAUCAGUCGGTT against Olfr1122: 1.48. To CGACUAUCAGCAGCUGAAGTT against Igf1r belongs 5.27 (active); to CCAGCGAUCUUCCCAUUCUTT against Ccr8, -0.844; to GCAGAAAAACCUGUGAAAATT against Pcnp, 1.57. To GGAGAACAUUCAGGUGACATT against Pdgfd belongs -0.625; to GGGAAGAAAGACUCAAACUTT against Dcdc2a, 0.919; to GCUUGUAUUGCUUGUCUUUTT against Olfr172, 1.89.

As for GGCUGAAUCACCAGAACAUTT against Ikbke, the z-score was -0.644. Consider GGUCAGGUUGCCAAGAAGGTT against Sbds, for which the z-score is 1.59. To GGACAUUCUGCUACACAAGTT against Bsx belongs 2.63 (active); to GGUGAAAGACACUUGAAUUTT against Cdk2, 0.625. In the case of GGACAAUAGGAGCCUUUAATT against Vmn1r211, the z-score was 0.125. In the case of CCUUCUCAUAGUGAAAGUATT against Zkscan5, the z-score was 1.05. As for GGUCCUGAAUUUCAUCCUUTT against B4galnt2, the z-score was 0.459.

Take GGAGAUUGGACCACUAUGATT against Sec24d: the z-score is -1.31. Turning to GGGCUCCUUUUUUUUUUUUTT against Frat1, the z-score was -2.55 (active).

On to GGAAUACUGAAUUUAAGGATT against Olfr1416, for which the z-score is 1.25. Take CCUGGUACAUCUCUGUUACTT against Olfr449: the z-score was 1.53. For the sequence GGCUUAUGUCACCAACUUGTT against Pxdc1, the z-score is -0.533. In the case of GGCAGAAGCAGAUAUUAGATT against Rbmxl1, the z-score is 2.23 (active). The same measure for “GCAGCCUUCGUGAGUCUGUTT against Asb1”: -0.666. Regarding GCUCUUUCUAGCCCUUCCCTT against Spry3, the z-score is -0.915. To GGCUGAUGAUACUUAAACATT against Vmn1r83 belongs -1.26; to GCUUUGAGAGGUGUUGAUATT against Gm6116, -0.864.

Take GCAUCUCUCUAAUAGCCUUTT against Nop16: the z-score is 1.24. As to GGUAACAAUCACCAUAUUCTT against 1700029F12Rik, the z-score was -1.94. The same measure for GGAUAAAAUUGCUUUACUGTT against Srek1ip1: 2.63 (active); for GCCAACCAGGAUUUUACAATT against Fga: 0.463. To GCCUGCUUAAGCUACUUAUTT against Fam210b belongs -1.04; to GGUUACCUCCACCAGAUCATT against Avpi1, -0.326; to GGAAUGAUAGAAAAUGGACTT against Gvin1, -2.16 (active). Take GGCUUUCAGAGUUAACAAATT against Ptpn4: the z-score was -0.727. Turning to GGAGCUCAUUAGCAAAUAUTT against Olfm5, the z-score was -0.859.

For the sequence CGGUGAUGGUUCAUUUGCATT against Zmiz2, the z-score is 1.36. To “CCUGAGGUGUUUUACAUAUTT against Med20” belongs 0.085; to GGUCACUGUUAGUUAUUAATT against Tcerg1l, 0.954; to CGAUUGUCGGGUUUUGUUUTT against Nutf2, -2.53 (active). Regarding GGACUACCUAUGGUUAAAATT against Nup93, the z-score was -1.58. The same measure for GGAUCUGUGAGUUUGUAGCTT against D930030D11Rik: 0.585.

In the case of GCACUUAGUCCUACAUGACTT against Fut1, the z-score is -1.21. The same measure for CGUAGCUGUAAUUCUUCAGTT against Pcdhgb2: 2.02 (active); for CCGAAUAGUAGAUAUUAGATT against Zbtb1: -0.628; for CCUCACCCUUUCCAAAAAATT against Polr2f: -1.03. In the case of GCGGUUUUGUGUCAGGGACTT against 4833408A19Rik, the z-score was -0.682. On to GGAGAAACCAGCUAAAGGATT against Car9, for which the z-score was -0.235.

As for “GGGAAAAAGGAGAACUUCUTT against Cfap161”, the z-score was -1.12. On to CCAAGUAUAGCUCACAUAATT against Slc17a4, for which the z-score is -1.7. In the case of GGAACCUAUGGAAGGCGUATT against Ino80b, the z-score was 2.64 (active). The same measure for GGAUAACCGUAUUAAUUUCTT against Gm2a: 0.709.
